Consider two compounds from PubChem BioAssay (NCATS).

Assay [1] can be described thus: Validation of Assay for Modulators of Lamin A Splicing (AID 1459; active = well fitted curve in the direction sought with a large enough effect in the signal ratio; the % refers to the signal ratio;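 note: cells exposed to compound for two days before reading; 0% is about no effect; ratio rise marks activators and ratio drop marks inhibitors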). The method, boiled down: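 HeLa S3 lamin A-EGFP/DsRed2 stable clone, 600 cells/well, Opti-MEM 2% FBS; compounds by pin tool; 48 hrs, 37 °C/5% CO2; Acumen 488 nm scan, objects 10-100 um; GFP/RFP intensity ratio.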
Assay [2] in a line: qHTS Assay for Lipid Storage Modulators (AID 1519; calls by dose curve; for activity change, negative = inhibition: % is set by controls: 0 for no effect and ±100 for the full control effect). The following applies: Drosophila S3 cells, BODIPY lipid droplet/cell ratio, laser cytometry, cells loaded with oleic acid. The method, boiled down:
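Cells seeded at 5,000 per well were treated with compounds over a concentration series and loaded with oleic acid (400 uM, as added). Lipid droplet fluorescence (488 nm excitation, 500-530 nm channel) was read by laser-scanning cytometry and normalized to 20 uM Triacsin C.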
A general note: qHTS replaces the single test concentration by a dilution series.

In assay [3] the target is DNA repair nuclease/redox regulator APEX1 (Homo sapiens) (UniProt P27695). As to the kind of experiment: qHTS Validation Assay for Inhibitors of the Human Apurinic/apyrimidinic Endonuclease 1 (APE1) (AID 1705;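 note: TAMRA fluorescence gain over two minutes as APE1 cuts a quenched THF abasic duplex; % is set by controls: 0 for no effect and ±100 for the full control effect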). The method, boiled down:
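qHTS, 1536-well. APE1 + cpd 15 min RT → 50 nM TAMRA/BHQ-2 THF-abasic dsDNA substrate → kinetic fluorescence, 3 reads/60 s; delta(read3−read1) = reaction progress. No-enzyme buffer = negative control.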

The nature of assay [4]: Counterscreen for APE1 Inhibitors: Fluorescent Dye Displacement Validation Assay (AID 1707).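 Note: plate controls were ThO with dsDNA and no compound for no effect and ThO without dsDNA for full effect.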 The method, boiled down:
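Counterscreen flags promiscuous DNA binders: compounds displacing ThO from duplex DNA (abasic THF site, 50 nM) reduce 540 nm emission (480 nm excitation). ThO 250 nM final; Tris-HCl pH 7.5 with NaCl, MgCl2 and Tween-20.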
On the technique in general: Counterscreens check selectivity or assay interference.

The target of assay [5] is Endonuclease 4 (Escherichia coli (strain K12)) (UniProt P0A6C1). As to the kind of experiment: Counterscreen for APE1 Inhibitors: qHTS Validation Assay for Inhibitors of Endonuclease IV (AID 1708). Note: % is set by controls: 0 for no effect and ±100 for the full control effect. The method, boiled down:
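Incision of a double-stranded 50 nM TAMRA/BHQ-2 abasic substrate was followed kinetically (525/598 nm, reads every 60 s) after 15 min enzyme–compound preincubation with 2 nM EndoIV in pH 7.5 Tris buffer with MgCl2, DTT and Tween-20; concentration-response format.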

The nature of assay [6]: qHTS for differential inhibitors of proliferation of Plasmodium falciparum line 7G8 (AID 1815).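 Note: parasite growth measured after three days of incubation; plate controls were vehicle wells for no effect and reference inhibitor wells for full effect.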
The nature of assay [7]: qHTS for differential inhibitors of proliferation of Plasmodium falciparum line GB4 (AID 1816).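 Note: parasite growth measured after 72 h incubation; 0% = vehicle DMSO and -100% = reference inhibitor.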 The following applies: Potency: Plasmodium falciparum GB4 proliferation inhibition.
The nature of assay [8]: qHTS for differential inhibitors of proliferation of Plasmodium falciparum line Dd2 (AID 1882).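 Note: plate controls were DMSO vehicle for no effect and 0.29 µM artemisinin for full effect; nearly all actives have a fitted effect of over 65% in size.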 The note with it: Potency: Plasmodium falciparum Dd2 proliferation inhibition. The method, boiled down: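 SYBR Green DNA fluorescence (ex 485, em 535 nm) after overnight lysis quantifies parasite growth; compound exposure lasted 72 h at 37 C on infected red cells at 2.5% hematocrit, 0.3% parasitemia (final). Artemisinin 0.29 uM and vehicle wells define normalization.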

A short description of assay [9]: qHTS for differential inhibitors of proliferation of Plasmodium falciparum line HB3 (AID 1886).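 Note: parasites grown with compound for 72 h before SYBR Green readout; plate controls were vehicle for no effect and reference inhibitor for full effect.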 The following applies: Potency: Plasmodium falciparum HB3 proliferation inhibition.
Assay [10] in a line: qHTS Assay for Modulators of Human Peripheral Myelin Protein 22 (PMP22) Expression/Activity (AID 1967; active = well fitted curve in the direction sought with a large enough effect in the signal ratio; the % refers to the signal ratio;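 note: 0% = untreated cells and 100% end not stated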). The method, boiled down: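 Luminescence ratio of Pmp22 promoter-driven green luciferase to EF-alpha-driven red luciferase, in engineered mouse MSC80 Schwann cells, served as read-out. Compounds were incubated 24h; untreated cells defined 0% Activity; curves were classified by r2, magnitude and activity.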

The target in assay [11] is Ferritin light chain (Equus caballus) (UniProt P02791). The assay can be described thus: qHTS Validation Assay for Identification of Novel General Anesthetics (AID 2323). Note: % is set by controls: 0 for no effect and ±100 for the full control effect. The method, boiled down:
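Fluorescence at 535 nm (excitation 380 nm) reported loss of 1-AMA binding to horse-spleen apoferritin (10 uM) in PBS with 50% saturated 1-aminoanthracene, after 10 min room-temperature incubation with compound; values from Hill fits of normalized response.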

For assay [12], the target named is ATP-dependent DNA helicase Q1 (Homo sapiens) (UniProt P46063). The assay can be described thus: qHTS Validation Assay for Inhibitors of RecQ-Like Dna Helicase 1 (RECQ1) (AID 2353).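 Note: plate controls were DMSO vehicle for no effect and enzyme-free control for full effect.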 The method, boiled down:
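RECQ1T1 50 nM; forked duplex (20 bp + 30-nt ss tails) 200 nM, ATP 2 mM final; pH 8.0, 2 mM MgCl2, 2.5 ug/ml poly(dI-dC); 15 min compound preincubation; discontinuous kinetic read over 2 h at RT.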

Assay [13] in a line: Validation screen for small molecules that induce DNA re-replication in MCF 10A normal breast cells (AID 463097). Note: 0% is about no effect; nearly all actives have a fitted effect of over 60% in size. The method, boiled down:
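Image-based qHTS: normal breast cells are incubated with compound for 48 hr, stained with Hoechst, and scanned for total nuclear fluorescence. Compounds raising the fraction of nuclei with elevated DNA content count as re-replication inducers.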

A short description of assay [14]: Quantitative high throughput screen for delayed death inhibitors of the malarial parasite plastid, 48 hour incubation (AID 488752). Note: % is set by controls: 0 for no effect and ±100 for the full control effect; nearly all actives have a fitted effect of over 65% in size. The method, boiled down:
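First, compound was pinned into RPMI 1640 medium containing 0.5% Albumax. Next, reporter-parasite-infected erythrocytes were added to 2% hematocrit and 0.1% parasitemia. After 48 h at 37 C under 5% CO2, luciferase detection reagent was added and luminescence read.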

Assay [15] addresses M-phase phosphoprotein 8 (Homo sapiens) (UniProt Q99549). As to the kind of experiment: qHTS Validation Assay for Inhibitors for MPP8 Chromodomain Interactions with Methylated Histone Tails (AID 488949).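 Note: 50 nM MPP8 with 50 nM peptide preformed then compounds added for 30 min; AlphaScreen signal from MPP8 chromodomain bound to biotinylated H3K9me3 peptide; top concentration of the series differs between compounds; % is set by controls: 0 for no effect and ±100 for the full control effect; nearly all actives have a fitted effect of over 55% in size.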 The method, boiled down: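 50 nM MPP8 + 50 nM b-H3K9me3 peptide, PBS pH 7.4/0.01% Tween-20, 30 min RT; + cpd 30 min RT; + AlphaScreen donor/Ni-chelate acceptor beads 10 ug/mL final, 30 min dark; luminescence read.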

Assay [16] addresses Transient receptor potential cation channel subfamily V member 1 (Homo sapiens) (UniProt Q8NER1). As to the kind of experiment: HTS Assay for Compounds that Act as Enhancers of the Vanilloid Receptor 1 (AID 488979). Note: 0% is about no effect. The method, boiled down:
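Calcium influx kinetics via Fluo-8 (480/520 nm) in TRPV1-expressing cells, 2000/well cultured overnight at 35.5C. Compound-alone read 3 min (agonist phase), followed by EC20 capsaicin challenge for 2 min (enhancer phase).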

In assay [17] the target is Thyrotropin receptor (Homo sapiens) (UniProt P16473). The assay can be described thus: qHTS Assay for Antagonists of the Thyroid Stimulating Hormone Receptor (AID 488980). Note: 0% is about no effect. The method, boiled down: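 Readout is cAMP by HTRF competition between cellular cAMP and cAMP-d2 for a cryptate-labelled antibody. Antagonism was assessed in TSHR-transfected HEK293 cells stimulated with 4 nM TSH (EC80, final) in the presence of RO 20-1724.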

The target of assay [18] is Thyrotropin-releasing hormone receptor (Homo sapiens) (UniProt P34981). As to the kind of experiment: qHTS for Small Molecule Agonists and Allosteric Enhancers of Human TRH Receptor: Validation Screen for Agonists (AID 493127;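 active = calcium activation more than 3 SD above the typical response in the agonist read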;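 note: intracellular calcium rise by fluo-8 fluorescence before TRH EC20 addition; 0% is about no effect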). The following applies: TRH receptor agonist cell assay; at 2 µM; stronger effect = higher value. The method, boiled down: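 Compounds are added by online pintool to dye-loaded TRHR cells while fluorescence is recorded every second. A rise in calcium signal during the agonist read marks activation; a later 10 nM TRH addition (EC20) serves the separate enhancer mode.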
Sequence of Thyrotropin-releasing hormone receptor (Homo sapiens) (P34981 whole entry, looked up): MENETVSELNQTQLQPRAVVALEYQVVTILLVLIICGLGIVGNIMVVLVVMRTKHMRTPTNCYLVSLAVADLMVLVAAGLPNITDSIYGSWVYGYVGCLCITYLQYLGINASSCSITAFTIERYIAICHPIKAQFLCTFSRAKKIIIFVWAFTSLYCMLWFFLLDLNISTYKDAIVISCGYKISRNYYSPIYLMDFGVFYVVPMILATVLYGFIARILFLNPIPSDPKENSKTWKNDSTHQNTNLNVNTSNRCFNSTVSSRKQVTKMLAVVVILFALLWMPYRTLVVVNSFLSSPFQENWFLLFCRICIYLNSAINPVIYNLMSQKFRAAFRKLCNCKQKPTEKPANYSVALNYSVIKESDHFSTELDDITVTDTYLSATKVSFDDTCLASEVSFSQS

Assay [19] concerns the target Galactokinase (Homo sapiens) (UniProt P51570). The assay can be described thus: qHTS Validation Assay for Inhibitors of Human Galactokinase (GALK) (AID 493189). Note: 0% is about no effect. The method, boiled down:
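5 nM GALK / 100 uM galactose / 35 uM ATP, 20 mM HEPES pH8.0, 5 mM MgCl2, 60 mM NaCl, 1 mM DTT, 0.01% BSA (final). RT 1 h; Kinase-Glo Plus luminescence.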

Assay [20] is described as follows: Validation screen for small molecules that induce DNA re-replication in SW480 colon adenocarcinoma cells (AID 504364). Note: 0% is about no effect. The method, boiled down: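 Image-based qHTS: compounds were incubated with SW480 cells for 48 hr, nuclei stained with Hoechst, and per-nucleus fluorescence intensity scanned to flag cells with excess DNA content.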
For assay [21], the target named is Voltage-gated inwardly rectifying potassium channel KCNH2 (Homo sapiens) (UniProt Q12809). As to the kind of experiment: qHTS Assay for Small Molecule Inhibitors of the Human hERG Channel Activity (AID 588834).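 Note: top concentration of the series differs between compounds; % is set by controls: 0 for no effect and ±100 for the full control effect; lower thallium flux fluorescence means stronger hERG block; nearly all actives have a fitted effect of over 50% in size.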 The method, boiled down: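 Step 1: BacMam hERG transduction of U2OS, 4 hrs RT. Step 2: overnight 37 °C, plate 2000 cells/well, 4 hr. Step 3: FluxOR load, compound 10 min, stimulate, read fluorescence.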
Sequence of Voltage-gated inwardly rectifying potassium channel KCNH2 (Homo sapiens) (Q12809 whole entry, looked up): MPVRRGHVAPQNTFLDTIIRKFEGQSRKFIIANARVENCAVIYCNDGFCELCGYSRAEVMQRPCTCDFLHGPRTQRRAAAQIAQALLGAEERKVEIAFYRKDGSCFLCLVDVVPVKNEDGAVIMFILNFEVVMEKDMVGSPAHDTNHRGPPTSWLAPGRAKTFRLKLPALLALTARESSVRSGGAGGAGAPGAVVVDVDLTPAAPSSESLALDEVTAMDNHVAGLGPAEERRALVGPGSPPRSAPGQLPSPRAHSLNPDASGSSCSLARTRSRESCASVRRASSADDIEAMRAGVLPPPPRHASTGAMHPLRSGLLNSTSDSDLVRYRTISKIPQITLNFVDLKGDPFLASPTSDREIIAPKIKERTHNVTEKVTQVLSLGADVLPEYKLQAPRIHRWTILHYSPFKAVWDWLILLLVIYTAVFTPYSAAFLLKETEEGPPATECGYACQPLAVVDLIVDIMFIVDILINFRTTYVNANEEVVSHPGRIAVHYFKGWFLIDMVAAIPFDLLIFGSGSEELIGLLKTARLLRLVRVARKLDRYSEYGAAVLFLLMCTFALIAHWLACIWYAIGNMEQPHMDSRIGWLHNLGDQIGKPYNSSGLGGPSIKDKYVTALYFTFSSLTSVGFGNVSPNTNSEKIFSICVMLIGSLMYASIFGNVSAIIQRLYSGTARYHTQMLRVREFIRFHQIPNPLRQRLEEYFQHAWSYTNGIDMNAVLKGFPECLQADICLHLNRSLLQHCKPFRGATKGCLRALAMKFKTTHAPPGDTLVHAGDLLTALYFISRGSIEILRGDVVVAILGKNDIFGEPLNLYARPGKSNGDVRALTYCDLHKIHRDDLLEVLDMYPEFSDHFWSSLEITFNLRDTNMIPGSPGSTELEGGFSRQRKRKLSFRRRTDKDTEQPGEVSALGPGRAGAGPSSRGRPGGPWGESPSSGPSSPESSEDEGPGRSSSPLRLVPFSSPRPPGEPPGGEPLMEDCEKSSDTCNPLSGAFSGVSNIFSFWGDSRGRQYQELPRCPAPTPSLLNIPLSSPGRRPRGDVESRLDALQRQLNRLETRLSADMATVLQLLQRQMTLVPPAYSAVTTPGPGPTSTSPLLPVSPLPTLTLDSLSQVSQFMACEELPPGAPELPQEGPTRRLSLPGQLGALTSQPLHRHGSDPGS

Assay [22] in a line: qHTS for differential inhibitors of proliferation of Plasmodium falciparum line 3D7 (AID 1876).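 Note: parasite growth measured after three days of culture; 0% = vehicle wells and -100% = reference inhibitor wells.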
The nature of assay [23]: qHTS for differential inhibitors of proliferation of Plasmodium falciparum line D10 (AID 1877).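 Note: parasites grown with compound for 72 h before DNA staining; plate controls were vehicle wells for no effect and reference inhibitor wells for full effect.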
Assay [24] in a line: qHTS for differential inhibitors of proliferation of Plasmodium falciparum line W2 (AID 1883).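 Note: parasites grown with compound for 72 h before lysis and staining; 0% = vehicle wells and -100% = control inhibitor wells.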 The note with it: Potency: Plasmodium falciparum W2 proliferation inhibition.
Assay [25] can be described thus: Quantitative high throughput screen for delayed death inhibitors of the malarial parasite plastid, 96 hour incubation (AID 488745).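 Note: luciferase-expressing P. falciparum in erythrocytes at 2% hematocrit and 0.1% parasitemia; % is set by controls: 0 for no effect and ±100 for the full control effect; nearly all actives have a fitted effect of over 70% in size.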 The method, boiled down:
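Readout is firefly luciferase luminescence from an integrated reporter in P. falciparum; lower signal marks inhibited growth. Cultures at 2% hematocrit and 0.1% parasitemia were treated with compound across two generations (96 h, 37 C, 5% CO2).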

Records with an inconclusive call do not appear. Active and inactive are the calls of the source. Unless noted, calls come from the whole dose curve; as a rule, active = well fitted curve in the direction sought with a large enough effect; inconclusive = small, poorly fitted or top-dose-only effect, or another doubt; inactive = no such curve, though single readings can be large; an effect the other way counts as inactive or inconclusive.

Sequence of DNA repair nuclease/redox regulator APEX1 (Homo sapiens) (P27695 whole entry, looked up): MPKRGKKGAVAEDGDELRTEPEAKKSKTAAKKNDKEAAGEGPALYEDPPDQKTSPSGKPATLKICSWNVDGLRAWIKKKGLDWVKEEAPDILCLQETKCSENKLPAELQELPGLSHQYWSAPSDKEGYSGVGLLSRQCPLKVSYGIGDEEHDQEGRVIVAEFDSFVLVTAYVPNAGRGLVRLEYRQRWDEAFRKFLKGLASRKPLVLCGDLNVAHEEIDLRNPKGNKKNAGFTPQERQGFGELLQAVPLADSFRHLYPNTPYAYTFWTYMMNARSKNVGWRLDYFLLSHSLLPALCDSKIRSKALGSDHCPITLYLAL
Sequence of M-phase phosphoprotein 8 (Homo sapiens) (Q99549 whole entry, looked up): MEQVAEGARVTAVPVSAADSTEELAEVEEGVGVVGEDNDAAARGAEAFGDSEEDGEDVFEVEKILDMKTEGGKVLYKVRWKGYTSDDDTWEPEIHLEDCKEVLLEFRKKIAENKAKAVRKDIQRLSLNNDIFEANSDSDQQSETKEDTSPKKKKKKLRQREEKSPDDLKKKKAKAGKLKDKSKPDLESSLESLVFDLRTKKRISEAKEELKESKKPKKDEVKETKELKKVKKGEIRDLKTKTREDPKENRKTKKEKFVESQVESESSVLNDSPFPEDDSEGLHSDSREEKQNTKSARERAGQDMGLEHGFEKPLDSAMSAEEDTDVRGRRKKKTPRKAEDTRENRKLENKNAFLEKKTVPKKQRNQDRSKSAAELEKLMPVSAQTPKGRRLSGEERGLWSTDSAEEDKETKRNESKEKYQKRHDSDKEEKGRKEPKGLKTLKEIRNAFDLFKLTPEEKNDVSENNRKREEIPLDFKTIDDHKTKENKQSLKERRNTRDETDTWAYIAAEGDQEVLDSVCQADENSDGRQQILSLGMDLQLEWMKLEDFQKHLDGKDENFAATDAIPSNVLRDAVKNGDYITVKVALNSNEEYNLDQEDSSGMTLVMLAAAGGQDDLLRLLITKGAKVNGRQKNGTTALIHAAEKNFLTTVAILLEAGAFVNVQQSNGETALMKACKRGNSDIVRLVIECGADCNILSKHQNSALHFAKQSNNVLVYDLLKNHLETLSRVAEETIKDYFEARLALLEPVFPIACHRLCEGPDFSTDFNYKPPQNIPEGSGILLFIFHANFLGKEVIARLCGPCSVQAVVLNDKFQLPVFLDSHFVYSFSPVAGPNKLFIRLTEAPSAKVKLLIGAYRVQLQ
Sequence of Ferritin light chain (Equus caballus) (P02791 2-175 limits assumed): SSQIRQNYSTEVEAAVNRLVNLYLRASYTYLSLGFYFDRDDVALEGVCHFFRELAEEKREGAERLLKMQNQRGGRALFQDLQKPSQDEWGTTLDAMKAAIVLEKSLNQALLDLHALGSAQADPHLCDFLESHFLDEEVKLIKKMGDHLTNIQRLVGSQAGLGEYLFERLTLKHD
Sequence of Galactokinase (Homo sapiens) (P51570 whole entry, looked up): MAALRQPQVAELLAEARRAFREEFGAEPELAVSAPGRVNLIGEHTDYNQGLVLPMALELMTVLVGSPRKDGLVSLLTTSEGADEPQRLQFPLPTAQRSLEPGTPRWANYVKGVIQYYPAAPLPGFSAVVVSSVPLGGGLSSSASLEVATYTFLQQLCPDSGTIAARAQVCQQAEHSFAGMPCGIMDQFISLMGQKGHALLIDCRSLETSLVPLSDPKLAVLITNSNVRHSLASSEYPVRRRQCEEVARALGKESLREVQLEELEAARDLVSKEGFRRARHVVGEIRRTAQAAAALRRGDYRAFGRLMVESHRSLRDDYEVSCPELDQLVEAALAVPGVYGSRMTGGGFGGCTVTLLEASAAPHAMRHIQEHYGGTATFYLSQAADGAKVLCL
Sequence of ATP-dependent DNA helicase Q1 (Homo sapiens) (P46063 whole entry, looked up): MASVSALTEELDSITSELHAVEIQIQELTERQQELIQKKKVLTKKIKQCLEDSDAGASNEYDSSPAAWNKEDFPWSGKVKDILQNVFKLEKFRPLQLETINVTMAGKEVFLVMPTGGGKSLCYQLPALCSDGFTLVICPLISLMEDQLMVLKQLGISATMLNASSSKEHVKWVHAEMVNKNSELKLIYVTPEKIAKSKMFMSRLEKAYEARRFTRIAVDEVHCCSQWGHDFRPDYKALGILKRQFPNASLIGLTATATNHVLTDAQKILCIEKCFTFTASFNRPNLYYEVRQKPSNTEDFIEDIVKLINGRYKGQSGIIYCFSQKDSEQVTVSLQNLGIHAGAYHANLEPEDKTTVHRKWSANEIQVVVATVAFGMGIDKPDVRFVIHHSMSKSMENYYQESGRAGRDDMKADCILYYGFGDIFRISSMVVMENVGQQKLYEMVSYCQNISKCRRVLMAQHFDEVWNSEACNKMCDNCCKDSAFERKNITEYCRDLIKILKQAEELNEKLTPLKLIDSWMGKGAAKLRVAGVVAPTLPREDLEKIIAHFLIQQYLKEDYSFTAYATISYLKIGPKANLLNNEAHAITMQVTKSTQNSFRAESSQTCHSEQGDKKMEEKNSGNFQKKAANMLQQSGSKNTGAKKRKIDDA
Sequence of Transient receptor potential cation channel subfamily V member 1 (Homo sapiens) (Q8NER1 whole entry, looked up): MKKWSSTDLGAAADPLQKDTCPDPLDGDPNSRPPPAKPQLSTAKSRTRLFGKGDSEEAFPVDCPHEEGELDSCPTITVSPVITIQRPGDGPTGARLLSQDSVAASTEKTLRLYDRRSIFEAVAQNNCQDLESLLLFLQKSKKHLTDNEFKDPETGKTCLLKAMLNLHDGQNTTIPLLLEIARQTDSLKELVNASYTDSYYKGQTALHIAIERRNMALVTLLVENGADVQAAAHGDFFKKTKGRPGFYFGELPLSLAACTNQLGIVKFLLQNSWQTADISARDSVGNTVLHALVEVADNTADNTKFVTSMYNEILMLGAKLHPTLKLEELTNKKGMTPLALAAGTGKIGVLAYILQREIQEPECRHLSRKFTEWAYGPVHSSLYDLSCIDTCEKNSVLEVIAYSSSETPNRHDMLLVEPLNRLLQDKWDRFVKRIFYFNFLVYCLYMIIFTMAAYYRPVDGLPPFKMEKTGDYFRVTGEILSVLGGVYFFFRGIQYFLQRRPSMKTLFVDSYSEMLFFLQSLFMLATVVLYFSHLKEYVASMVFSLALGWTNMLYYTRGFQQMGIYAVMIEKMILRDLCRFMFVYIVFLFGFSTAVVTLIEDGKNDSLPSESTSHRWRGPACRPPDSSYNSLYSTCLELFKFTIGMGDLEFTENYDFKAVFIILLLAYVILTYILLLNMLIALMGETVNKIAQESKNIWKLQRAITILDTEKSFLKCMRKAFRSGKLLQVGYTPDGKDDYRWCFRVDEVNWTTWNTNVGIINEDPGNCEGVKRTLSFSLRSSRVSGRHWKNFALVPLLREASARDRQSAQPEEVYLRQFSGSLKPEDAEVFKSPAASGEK

For `CC(=O)O[C@H]1C[C@@H]2CCC3C(CC[C@@]4(C)[C@H]3C[C@H]([N+]3(C)CCCCC3)[C@@H]4OC(C)=O)[C@@]2(C)C[C@@H]1[N+]1(C)CCCCC1` (stereo not given in full), the result in assay [1], in [5], in [10], in assay [11], in assay [13] and in assay [16] was inactive. For the same compound, the call in assay [17], in assay [19] and in assay [20] was inactive. In addition, the activity change, negative = inhibition in assay [2] (at 57.5 µM (top of the series)) was 0.655% (inactive). Moreover, the max response was -31.8% in assay [2] (measured here: cell count channel max response) and -31.3% in assay [2] (measured here: lipid channel max response). The Potency entry in assay [3], in [4], in assay [6], in assay [7], in assay [8] and in [9] was “inactive” throughout. The Potency result in assay [12], in [14], in [15] and in [21] was “inactive” throughout. Also, in [18], the activation was 0.25% (inactive).

Consider `CCCCCCCCCCCCCCC/C=C/[C@@H](O)[C@H](NC(=O)CCCCCCCCCCCCC)OC` (tested in a mixture with another compound), for which the compound was called inactive in assay [1], in assay [5], in assay [10], in [11], in [13] and in assay [19]. Besides, the compound was classed as inactive in assay [20]. Besides, the Potency result in [3], in [4], in assay [6], in assay [7], in assay [22] and in [23] was “inactive” each time. Moreover, the Potency result in [8], in assay [24], in assay [9], in [12], in assay [25] and in assay [14] was “inactive” in each case. For the same compound, the Potency result in assay [15] and in [21] was “inactive” in each case. The activation in [18] was 1.19% (inactive).
